Measurements taken from PubChem BioAssay.

Key:
[1] = test system: Human papillomavirus type 1a protein E7 (residues 44-93); assay: small molecules binding HPV E7 44-93 – biochemical, small-molecule microarray, residues 44-93, 635 nm fluorescence, primary screen (AID 1108); settings: fluorescence 635 nm, higher = more signal;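 further: E7 fragment applied at 1 µg/mL in TBST for 1 h at 4 C; score combines spot fluorescence with its signal to noise ratio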
[2] = hepatitis C replication reporter changes, two-sided – Huh7 cells, luciferase reporter, HCV replication inhibitor project, primary screen (AID 1109); settings: Huh7 HCV replicon luciferase reporter, 48 h; higher = more signal;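 further: huh7 hepatoma cells harbouring a luciferase neomycin HCV replicon reporter; luciferase luminescence as measure of HCV replicon replication; test concentration not given here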
[3] = molecular target: Left-right determination factor 2 (Homo sapiens) (UniProt O00292); assay: small molecules binding LEFTY2 protein – biochemical, small-molecule microarray, 635 nm fluorescence scan, primary screen (AID 1110); settings: higher = more signal
Left-right determination factor 2 (Homo sapiens), sequence (O00292 whole entry, looked up): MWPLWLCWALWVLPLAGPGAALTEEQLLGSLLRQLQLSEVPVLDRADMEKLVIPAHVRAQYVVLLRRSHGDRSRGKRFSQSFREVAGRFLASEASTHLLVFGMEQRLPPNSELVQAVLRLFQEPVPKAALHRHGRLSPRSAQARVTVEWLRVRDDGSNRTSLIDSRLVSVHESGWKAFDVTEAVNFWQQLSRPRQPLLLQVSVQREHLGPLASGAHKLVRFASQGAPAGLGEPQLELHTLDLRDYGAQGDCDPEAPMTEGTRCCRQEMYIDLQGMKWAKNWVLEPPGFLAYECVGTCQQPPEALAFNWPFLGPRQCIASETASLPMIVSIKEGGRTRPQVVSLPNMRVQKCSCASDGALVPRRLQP

[4] = molecular target: Calmodulin-1 (Homo sapiens) (UniProt P0DP23); assay: small molecules binding calmodulin-1 with EGTA – biochemical, small-molecule microarray, Cy5-labelled CALM1, profiling panel (AID 1111); settings: Cy5-CALM1 binding fluorescence, higher = more signal;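 further: labelled calmodulin applied in Tris saline Tween buffer holding calcium plus EGTA and DTT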
[5] = molecular target: Calmodulin-1 (Homo sapiens) (UniProt P0DP23); assay: small molecules binding Ca-loaded calmodulin-1 – biochemical, small-molecule microarray, Cy5-labelled CALM1, plus calcium, artefact control for SMM control-protein annotation, profiling panel (AID 1112); settings: Cy5-CALM1 binding fluorescence, higher = more signal;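 further: score merges spot fluorescence with signal to noise from triplicate slides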
[6] = probe aWnt5a binding to arrayed compounds – biochemical, biotinylated probe, 635/667 nm fluorescence, primary screen (AID 1113); settings: small-molecule microarray, higher = more signal;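 further: score merges 667 nm fluorescence intensity with signal-to-noise per printed feature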
[7] = probe aShh binding to arrayed compounds – biochemical, biotinylated probe, 635/667 nm fluorescence, primary screen (AID 1114); settings: small-molecule microarray, higher = more signal;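 further: probe is biotin-labelled aShh protein from a stem cell growth factor screen; measures binding of labelled protein to compounds printed on the slide; score merges feature fluorescence at 667 nm with signal-to-noise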
[8] = probe aNog binding to arrayed compounds – biochemical, biotinylated probe, 635/667 nm fluorescence, primary screen (AID 1115); settings: small-molecule microarray, higher = more signal;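 further: probe is biotinylated aNog protein used at 0.15 µg/mL for 1 h at 4 C; z-score combines 667 nm fluorescence of each spot with its signal to noise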
[9] = molecular target: Torsin-1A-interacting protein 1 (Homo sapiens) (UniProt Q5JTV8); assay: compound microarray binding of lysate hLAP1 – cell lysate, small-molecule microarray, COS7 lysate, 635/667 nm fluorescence, primary screen (AID 1116); settings: 635 nm fluorescence, higher = more signal
Torsin-1A-interacting protein 1 (Homo sapiens), sequence (Q5JTV8 whole entry, looked up): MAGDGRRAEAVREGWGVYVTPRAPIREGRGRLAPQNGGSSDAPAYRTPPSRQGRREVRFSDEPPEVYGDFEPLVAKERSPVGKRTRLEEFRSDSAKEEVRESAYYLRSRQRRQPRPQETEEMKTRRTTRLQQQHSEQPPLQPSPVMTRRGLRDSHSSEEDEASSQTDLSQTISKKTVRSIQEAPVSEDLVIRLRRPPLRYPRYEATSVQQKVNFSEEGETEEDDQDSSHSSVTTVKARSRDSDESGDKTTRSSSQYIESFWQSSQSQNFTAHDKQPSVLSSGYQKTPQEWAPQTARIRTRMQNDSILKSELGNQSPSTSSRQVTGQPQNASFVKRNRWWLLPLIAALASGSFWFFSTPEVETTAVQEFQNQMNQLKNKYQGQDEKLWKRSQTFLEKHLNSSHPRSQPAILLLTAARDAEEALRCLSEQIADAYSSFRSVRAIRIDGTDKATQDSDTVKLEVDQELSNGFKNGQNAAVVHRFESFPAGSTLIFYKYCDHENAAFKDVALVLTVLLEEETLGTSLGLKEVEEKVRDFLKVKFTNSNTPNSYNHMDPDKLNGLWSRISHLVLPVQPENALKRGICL

[10] = molecular target: Alpha-bungarotoxin (Bungarus multicinctus) (UniProt P60615); assay: compounds binding labelled alpha-BTX control protein – biochemical, small-molecule microarray, Alexa647 label, 635/667 nm fluorescence, artefact control for SMM control protein annotation, profiling panel (AID 1117); settings: alpha-BTX-A647 binding fluorescence, higher = more signal
Alpha-bungarotoxin (Bungarus multicinctus), sequence (P60615 whole entry, looked up): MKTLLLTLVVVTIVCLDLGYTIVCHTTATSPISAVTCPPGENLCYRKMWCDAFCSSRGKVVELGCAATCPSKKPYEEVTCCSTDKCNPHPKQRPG

Row | Compound | composite z-score [1] | z-score [2] | composite z-score [3] | composite z-score [4] | composite z-score [5] | composite z-score [6] | composite z-score [7] | composite z-score [8] | composite z-score [9] | composite z-score [10]
1 | C[N+](C)(C)CCCC[C@@H]1NC(=O)[C@H]2C[C@@H](C(=O)O)[C@@H](c3ccc(O)cc3)N2C1=O | 0.315 | 3.08 | 0.436 | -0.171 | 0.11 | -0.147 | -0.375 | -0.14 | 1.74 | 0.343
2 | C=C1C(=O)C=C2CN(C(=O)c3ccccc3)[C@@](Cc3ccc(F)cc3)(C(=O)OC)[C@@H]12 | 1.39 | -3.68 | -0.406 | 2.19 | 1.08 | 0.177 | -0.0626 | 1.99 | 0.952 | 1.85
3 | C=C(CCCC)/C(=C/C[C@@H](OC(C)=O)c1ccc(OCCO)cc1)c1cc(C(=O)OC)ccc1OC | 0.722 | -2.31 | -0.103 | -0.108 | -0.95 | -0.124 | -0.0769 | 0.408 | 1.17 | 0.722
4 | C=C(COC)/C(=C/C[C@@H](OC(C)=O)c1cccc(OCCO)c1)c1cnc2ccccc2c1 | 0.848 | -1.73 | 0.754 | -0.534 | -0.593 | 0.0391 | 0.199 | -0.0065 | 0.302 | 1.87
5 | C[N+](C)(C)CCCC[C@@H]1NC(=O)[C@H]2C[C@@H](C(=O)NCCCCCN)[C@@H](c3ccc(O)cc3)N2C1=O | -0.0195 | 0.493 | 1.34 | 1.67 | 0.631 | -0.0403 | -0.0886 | 0.177 | 1.52 | 2.54
6 | CN(C)CCCC[C@@H]1NC(=O)[C@H]2C[C@@H](C(=O)NCCCCCCNC(=O)CS)[C@@H](c3cccc(OCCO)c3)N2C1=O | 0.521 | 0.0145 | -0.17 | -0.0373 | -0.323 | -0.113 | -0.0709 | -0.429 | 0.358 | 0.539
7 | C=C(C(=O)CC[C@@H](OC(=O)c1ccccc1-c1ccccc1C(=O)O)c1ccc(OCCO)cc1)C(C)C | 1.33 | -2.58 | 0.63 | 0.653 | -0.698 | 0.0162 | 0.108 | -0.095 | 1.3 | 0.478
8 | [N-]=[N+]=NCc1ccccc1C[C@]1(C(=O)N2CCCCC2)COC(c2ccc(OCCCO)cc2)=N1 | 0.288 | -2.57 | 0.227 | 0.103 | -0.171 | -0.255 | 0.262 | -0.694 | 2.29 | 0.49
9 | COC(=O)[C@@]1(Cc2ccc(F)cc2)[C@H]2c3cc(C(=O)N(C)C)n(Cc4cccc5ccccc45)c3C[C@H]2CN1C(=O)c1ccccc1 | 1.12 | -1.57 | -0.856 | 0.0818 | 0.189 | 0.492 | 1.76 | 1.53 | 1.17 | -0.145
10 | CC(C)Cc1ccc(CN2CC[C@@H](NC(=O)c3ccccc3)C2)cc1 | -0.979 | -4.02 | 0.0756 | -0.816 | -0.524 | -0.159 | -0.345 | -0.367 | 0.367 | 1.01
11 | C=CCN1C(=O)[C@@]2(O[C@@H](CCO)[C@H]([Si](C)(C)c3ccc(OC)cc3)[C@H]2C)c2cc(N3CCCCC3=O)ccc21 | 1.36 | -3.29 | 0.264 | 0.721 | 0.519 | -0.091 | 0.151 | 0.197 | 0.813 | 1.14
12 | C=C(CCCC)C(=O)CC[C@H](OC(=O)c1ccccc1-c1ccccc1C(=O)O)c1cccc(OCCO)c1 | -0.109 | -1.92 | 0.0292 | -0.268 | -0.832 | -0.13 | -0.0866 | -0.318 | 0.206 | -0.0274
13 | O=C1N(Cc2ccccc2)c2ccccc2C[C@@]12N=C(c1ccc(OCCCO)cc1)O[C@H]2c1ccccc1 | 1.34 | -3.11 | -0.297 | 0.333 | -0.458 | -0.103 | 0.0948 | 0.576 | 0.176 | 0.849
